# The list is not random: actives were taken first. Their share in the collection is about 3.1%.
# CF NFkB inh – cystic fibrosis NF-kB activation inhibition; KKLEB NF-kB-GFP reporter, PAF-induced, GFP fluorescence overnight; inhibition, % at 5 µM; 0.86% of 360,000 active;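 active = at least 50% inhibition at 5 µM, scaled per plate between neutral and stimulator controls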;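 note: PAF is a Pseudomonas aeruginosa culture filtrate used as stimulus; plate controls were PAF-stimulated DMSO wells for no effect and unstimulated DMSO wells for full effect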
# ABHD5-PLIN5 inh – blocks binding of human ABHD5 to perilipin-5 | Split G. princeps luciferase complementation, luminescence, 4 h | inhibition, % at 4 µM | 0.78% of 360,000 active | AID 602281;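 active = inhibition above the mean inhibition across every tested compound plus 3 SD, cut at about 22% in these data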;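 note: 0% = DMSO only wells and the 100% control is not disclosed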
# HIF-2a inh – blocks HIF-2a reporter activity; AID 624352; inhibition, % at 18.8 µM; 0.72% of 360,000 active; 786-0 RCC cells HIF-2a reporter, luciferase luminescence, overnight;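 active = inhibition of the luminescence signal of 40% or more relative to plate controls, in a single-dose primary screen at 18.75 µM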
# MITF TRPM1 inh – reduces MITF-dependent TRPM1 promoter luciferase signal; SK-MEL-5 TRPM1 promoter luciferase, 24 h; inhibition, % at 12.5 µM; 0.83% of 330,000 active; AID 488899;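 active = mean inhibition across replicates of 60% or more, whatever share of single replicates reaches that level; inconclusive = some that reach 60%, reason not given; inactive = mean inhibition across replicates below 60%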
# Peg3 prom inh – inhibitors of Peg3 promoter; inhibition, % at 20 µM; AID 588405; 1.7% of 360,000 active; HeLa PEG-Prom luciferase reporter, luminescence, overnight;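 active = inhibition of at least 50% at 20 µM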
# KKLEB cytotox – reduces viability of KKLEB cystic fibrosis airway cells. KKLEB CF airway cells viability, ATPlite luminescence, overnight; hits give low values; cells stimulated with P. aeruginosa culture filtrate. activity change (cytotoxicity), % at 5 µM. 0.36% of 360,000 active. AID 602141;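 active = corrected activity change at or below -50% at 5 µM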
# ABHD5-PLIN5 conf – ABHD5-PLIN5 interaction inhibition, confirmed; shares compounds with ABHD5-PLIN5 inh; biochemical ABHD5-PLIN5 interaction, luminescence; inhibition, % at 4 µM; 67% of 2,200 active; in the data active = inhibition above about 23%;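 note: 0% = DMSO vehicle wells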
# HNF4 counter – HNF4 split-luciferase signal hit, counter-screen | shares compounds with ABHD5-PLIN5 inh | HNF4 dimerization, luminescence, biochemical | inhibition, % at 4 µM | 77% of 2,200 active;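 active = mean inhibition across replicate wells exceeding the computed hit threshold, cut at about 13% in these data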;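 note: light from luciferase halves that rejoin when HNF4 fusion proteins dimerize; 0% = DMSO only wells and the 100% control is not given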
# Mdm2-MdmX confirm – Mdm2/MdmX (human) interaction inhibition, confirmed. shares compounds with HIF-2a inh. SaOS-2 split-luciferase Mdm2/MdmX complementation, luminescence. inhibition, % at 8 µM. 99% of 740 active;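 active = mean inhibition of the luminescence signal across two replicates at or above 26 percent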
# Target sequence (O15151 whole entry, looked up): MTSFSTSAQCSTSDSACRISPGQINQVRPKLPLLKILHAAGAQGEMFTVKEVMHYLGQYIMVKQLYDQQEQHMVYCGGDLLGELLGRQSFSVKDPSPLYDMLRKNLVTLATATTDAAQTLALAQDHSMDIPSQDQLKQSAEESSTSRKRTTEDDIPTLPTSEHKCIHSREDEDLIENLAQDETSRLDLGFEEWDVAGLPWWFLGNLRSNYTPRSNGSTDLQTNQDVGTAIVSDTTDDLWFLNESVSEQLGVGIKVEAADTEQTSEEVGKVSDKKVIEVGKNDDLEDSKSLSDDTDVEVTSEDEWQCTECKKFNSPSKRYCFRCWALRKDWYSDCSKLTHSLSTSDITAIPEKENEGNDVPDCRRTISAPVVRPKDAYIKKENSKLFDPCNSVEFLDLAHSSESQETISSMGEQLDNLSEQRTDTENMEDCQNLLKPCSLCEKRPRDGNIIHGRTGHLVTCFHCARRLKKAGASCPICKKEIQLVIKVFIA
# Target sequence (Q00987 whole entry, looked up): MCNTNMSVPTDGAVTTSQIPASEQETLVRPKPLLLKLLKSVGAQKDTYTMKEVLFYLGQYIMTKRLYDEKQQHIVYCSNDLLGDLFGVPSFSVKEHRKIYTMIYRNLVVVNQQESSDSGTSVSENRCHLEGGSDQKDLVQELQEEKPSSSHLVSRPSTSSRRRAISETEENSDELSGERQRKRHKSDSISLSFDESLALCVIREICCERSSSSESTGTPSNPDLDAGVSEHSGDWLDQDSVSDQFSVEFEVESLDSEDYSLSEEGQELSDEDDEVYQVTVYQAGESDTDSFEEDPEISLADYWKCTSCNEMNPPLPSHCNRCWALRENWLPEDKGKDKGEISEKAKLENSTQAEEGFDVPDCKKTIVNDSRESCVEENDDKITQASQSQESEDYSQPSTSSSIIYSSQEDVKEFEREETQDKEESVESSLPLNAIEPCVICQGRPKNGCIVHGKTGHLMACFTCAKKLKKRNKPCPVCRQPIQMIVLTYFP
# HIF-2a conf – confirmation of HIF-2a inhibitors; shares compounds with HIF-2a inh; inhibition, % at 18.8 µM; 786-0 RCC cells, HIF-2a luciferase reporter luminescence, overnight; 56% of 1,800 active;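 active = mean inhibition across four replicates of at least 40 percent at the single tested concentration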
# HIF-1a counter – counter-screen for HIF-2a inhibitors: HIF-1a inhibition in MiaPaCa-2 cells; shares compounds with HIF-2a inh; MiaPaCa-2 HIF-1a luciferase reporter, desferoxamine, overnight; inhibition, % at 18.8 µM; 72% of 1,800 active; AID 651589;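 active = mean inhibition of the reporter signal across four replicates at the single tested dose of 50% or more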
# Numbers without * were called inactive; ? = inconclusive; / = no result shown.
SMILES,CF NFkB inh,ABHD5-PLIN5 inh,HIF-2a inh,MITF TRPM1 inh,Peg3 prom inh,KKLEB cytotox,ABHD5-PLIN5 conf,HNF4 counter,HIF-2a conf,HIF-1a counter,others
CSc1nnc(NC(=O)c2nc(S(=O)(=O)Cc3cccc(C)c3)ncc2Cl)s1,90*,30*,73*,81*,101*,-50*,86*,56*,33,107*,Mdm2-MdmX confirm=103*
CCOC(=O)/C(=C/c1ccc(OC(F)F)cc1)C1=Nn2c(nnc2-c2ccc(Cl)cc2)SC1,92*,42*,88*,95*,106*,-104*,101*,91*,43*,105*,
O=C1c2ccccc2C(=O)c2c(NCc3cccnc3)cccc21,-68,-1,-150,6,-19,2,/,/,/,/,
Cc1ccc(CNc2nc(-c3cccnc3)nc3ccccc23)cc1,2,6,-2,6,29,4,/,/,/,/,
CN(Cc1ccccc1)C(=O)c1nn2cccnc2c1Cl,-14,-6,5,-10,-11,-5,/,/,/,/,
Cc1nnc(NC(=O)CCS(=O)(=O)c2ccccc2)s1,-15,-3,-13,-1,15,0,/,/,/,/,
C=C(CN(C)C)C(=O)c1ccc(C)cc1C,7,60*,90*,109*,99*,-2,/,/,96*,74*,
CCn1c(=O)c([N+](=O)[O-])c(Cl)c2ccccc21,67*,41*,92*,94*,108*,-2,71*,95*,94*,106*,Mdm2-MdmX confirm=103*
COc1cccc(CNC(=O)C2CCN(S(=O)(=O)c3ccc4c(c3)CC(C)N4C(C)=O)CC2)c1 (stereo not given),-22,4,11,1,-2,-1,/,/,/,/,
CCOc1ccc(N=NC2C(=O)N(C(N)=S)N=C2C)cc1 (stereo not given),-14,3,-278,-36,-247,7,/,/,/,/,
Cc1ccc(C(C)C)c(OCc2ccc(C(=O)N/N=C/c3ccc(C(=O)O)cc3)cc2)c1,8,-5,67*,-4,-83,-1,/,/,81*,-13,
NC(=O)C1=C(c2ccccc2)c2ccccc2C1=O,16,74*,51*,37,22,-11,93*,94*,39,-3,
CC(=O)Oc1ccc(-c2cccc(C(=O)OCC(=O)N(C)c3ccccc3)c2)cc1,-33,-4,13,-2,11,4,/,/,/,/,
Cc1cc(NO)c(C(C)C)cc1N=O,44,-6,34,32,32,-9,/,/,/,/,
CCOc1ccc(S(=O)(=O)N(CC(=O)NC2CCCC2)c2ccc(F)cc2)cc1,17,4,14,-5,27,-10,/,/,/,/,
COc1ccc(C(=O)/C=C2/C(=O)Nc3ccccc32)cc1OC,23,43*,40*,-5,30,-11,53*,85*,42*,44,
CC1CCCCC1NC(=O)/C(C#N)=C/c1ccccc1F (stereo not given),26,34*,88*,?,96*,-14,82*,78*,81*,106*,
Nc1cc2ccncc2c2ccccc12,65*,-21,23,-6,-5,-6,/,/,/,/,Mdm2-MdmX confirm=90*
CC1CCC(C(C)C)C(OC(=O)Cn2c(-c3ccc(Cl)cc3)[n+](C)c3ccccc32)C1 (stereo not given),56*,34*,-65,90*,76*,-58*,15,4,/,/,Mdm2-MdmX confirm=100*
N#Cc1ccc(S(=O)(=O)N2CCN(CN3C(=O)CC4(CCCC4)C3=O)CC2)cc1,-10,1,8,/,10,-6,/,/,/,/,
CC[N+]1(C)CCC(O)(/C=C/c2ccccc2)C(C(=O)/C=C/c2ccccc2)C1 (stereo not given),40,45*,90*,66*,97*,-15,93*,109*,46*,103*,
O=C(COc1ccccc1C(=O)O)Nc1nc2ccc([N+](=O)[O-])cc2s1,21,-3,-128,-5,-60,1,/,/,/,/,
COc1cc(C(c2c(O)nc(SC)[nH]c2=O)c2c(O)nc(SC)[nH]c2=O)cc(OC)c1OC,7,21,9,-2,12,-2,/,/,/,/,
CCSc1nnc(NC(=O)c2nc(S(=O)(=O)Cc3ccc(F)cc3)ncc2Cl)s1,92*,24*,88*,40,107*,-97*,80*,49*,-29,97*,
CCc1nnc(NC(=O)c2nc(S(=O)(=O)Cc3ccc(C)cc3)ncc2Cl)s1,94*,25*,50*,69*,106*,-82*,68*,43*,63*,108*,Mdm2-MdmX confirm=103*
SMILES,CF NFkB inh,ABHD5-PLIN5 inh,HIF-2a inh,MITF TRPM1 inh,Peg3 prom inh,KKLEB cytotox,ABHD5-PLIN5 conf,HNF4 counter,HIF-2a conf,HIF-1a counter,others
COc1cccc(/C=C/C(=O)OCC(=O)Nc2ccc3c(c2)OCCO3)c1,-4,10,1,/,1,3,/,/,/,/,
Cn1cc2cc([N+](=O)[O-])ccc2n1,3,0,15,8,25,4,/,/,/,/,
Cc1ccc(CS(=O)(=O)c2ncc(Cl)c(C(=O)Nc3ccc(OC(F)F)cc3)n2)cc1,94*,57*,93*,81*,106*,-100*,90*,89*,/,/,Mdm2-MdmX confirm=103*
COc1ccc(CCNC(=O)c2ccccc2OCc2c(C)noc2C)cc1,-21,2,9,0,7,4,/,/,/,/,
Cc1c(NC(=S)Nc2cccc(Cl)c2)c(=O)n(-c2ccccc2)n1C,-18,2,12,3,6,17,/,/,/,/,
CCOC(=O)C(=Cc1cc(=O)c(OC)co1)C(=O)OCC,85*,24*,94*,98*,106*,28,76*,90*,99*,106*,
Cc1c(Cl)sn(-c2ccc(Cl)cc2)c1=O,79*,26*,48*,97*,108*,-90*,78*,107*,/,/,Mdm2-MdmX confirm=102*

# Bioassay records (PubChem)
